# Assay outcomes deposited in PubChem by National Center for Advancing Translational Sciences (NCATS).
# Shown are actives, neighbours in structure and some others; about 2.8% of the full set was active somewhere.
# DRD3 agonist – agonists of human D3 dopamine receptor. P35462. D3R DiscoveRx beta-arrestin cells, luminescence, 90 min. max activation, %. 410,000 compounds, 0.58% hits; in the data active means max activation above about 30%; further: 0% is about no effect
# Target sequence (P35462 whole entry, looked up): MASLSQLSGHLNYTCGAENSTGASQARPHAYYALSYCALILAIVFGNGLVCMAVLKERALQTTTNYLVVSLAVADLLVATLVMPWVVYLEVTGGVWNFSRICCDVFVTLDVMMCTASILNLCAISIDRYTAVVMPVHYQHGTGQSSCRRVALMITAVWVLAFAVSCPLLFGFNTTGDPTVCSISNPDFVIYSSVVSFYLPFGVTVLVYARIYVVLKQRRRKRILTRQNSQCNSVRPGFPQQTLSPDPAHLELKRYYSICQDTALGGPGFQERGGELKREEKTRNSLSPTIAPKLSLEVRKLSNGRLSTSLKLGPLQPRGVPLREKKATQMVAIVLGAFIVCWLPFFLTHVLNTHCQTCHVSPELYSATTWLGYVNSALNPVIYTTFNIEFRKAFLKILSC
#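 Agonist-mode cell screen: cells plated at 1500/well and incubated overnight at 37 °C, then exposed to library compounds for 90 min at 37 °C. Detection reagent was added for 30–60 min at room temperature, and luminescence was read.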
# MBNL1 CUG block – inhibitors of human MBNL1 binding to CUG repeat RNA. Q9NR56. TR-FRET MBNL1-His/biotin-(CUG)12 binding, 665/545 ratio. Potency, µM (series often up to 57.5 µM), for inactives: at the top dose activity change, negative = inhibition, usual class: inhibitors. 280,000 compounds, 0.036% hits; active means well fitted inhibition curve with a large enough effect in the signal ratio, with a control signal flat, not every such curve was filed as active; inconclusive means small, poorly fitted or top-dose-only effect, or effect the other way, or a change in a side signal; inactive means no such curve, though single readings can be large or run the other way; the % refers to the signal ratio; further: potency means the concentration at half of the fitted maximal effect; on the % scale 0 is the no-effect control and ±100 the full control effect
#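 MBNL1-His + Biotin-(CUG)12, cpd titration 92 nM–58 uM; Tb anti-His Ab 0.055 ng/ul, SA-XL665 5 nM (final); 60 min RT; ratiometric 665/545 nm, Ex 340 nm; normalized to buffer and full-complex controls.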
# CBFb-RUNX1 inh – CBF-beta/RUNX1 interaction disruption | Q01196+Q13951 | AlphaScreen CBFb-His/RUNX1-biotin binding, biochemical | Potency, µM (titrated, usually from 59.8 µM), for inactives: at the highest dose activity, negative = inhibition, most hits filed as inhibitors | 230,000 tested, under 10 active | AID 1477; further: % of control where 0% means no effect
#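 Inhibition was taken as any reduction in AlphaScreen signal from the CBF-beta–RUNX1 pair (His and biotin tags, 30 nM each), measured after compound (15 min) and bead (90 min) incubations at room temperature.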
# PTHR1 agonist – PTHR1 (human) receptor agonism; Q03431; HEK293 GP2 PTHR1 cells, GloSensor cAMP luminescence, 1 h; Potency, µM (highest dose often 115 µM), without a hit: at the highest dose activation, usual class: activators; 410,000 compounds, 0.075% hits; AID 743266; further: potency means the concentration at half of the fitted maximal effect; nearly all actives have a fitted effect of over 55% in size
#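 HEK-293-derived GP2 cells expressing PTHR1 and a GloSensor cAMP reporter, 3,000/well, plated overnight, given luciferin plus IBMX (each 0.5 mM as added) for 1 h at 37 °C, then compound for 1 h at 37 °C. Luminescence was read after 15 min at room temperature.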
# Integrin act MD – integrin-mediated muscular dystrophy alleviation activation | alpha7betagal myoblasts, beta-gal FDG fluorescence, 48 h | 350,000 compounds, 0.064% hits | Potency, µM (top dose mostly 38.3 µM), for inactives: top-dose activation, most hits filed as activators;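 further: potency means the concentration at half of the fitted maximal effect; 100% = response of the positive control SU9516; nearly all actives have a fitted effect of over 60% in size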
#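 alpha7betagal+/- myoblasts (passage 13, 250/well) treated 48 h at 37C with compounds at 1:260 dilution of DMSO stock. Lysed, then beta-galactosidase activity read as FDG fluorescence (ex 480/em 540) after 30 min, with pre-read for autofluorescence.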
# D3 antag – D3 dopamine receptor (human) antagonism; D3R cells, DiscoveRx beta-arrestin luminescence, antagonist mode; active compounds read low; max response, negative = inhibition, %; 360,000 compounds, 2.5% hits; AID 652054; in the data active means max response below about -50%; inconclusive means no clear call, values can overlap the other calls; further: on the % scale 0 is the no-effect control and ±100 the full control effect
#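 Cells expressing the human receptor were seeded at 1500 cells/well, incubated overnight at 37 degrees C in 5% CO2, then exposed to library compounds with dopamine controls for 90 minutes at 37 degrees C before luminescent detection.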
# * hit, by the source's call; i = inactive; u = inconclusive; x = no result given; ! = not confirmed by another sample; [ ] = dose if it differs, or a comment. Unless noted, the call rests on the fitted dose curve; in most records, active means well fitted curve in the direction sought with a large enough effect; inconclusive means small, poorly fitted or top-dose-only effect, or another doubt; inactive means no such curve, though single readings can be large; an effect the other way counts as inactive or inconclusive.
SMILES,DRD3 agonist,MBNL1 CUG block,CBFb-RUNX1 inh,PTHR1 agonist,Integrin act MD,D3 antag
CNC(=O)OCc1nc(SC2CCCCO2)n(C)c1COC(=O)NC (stereo not drawn),1.3,x,x,0.0%,x,-21.1
Clc1ccc(C2CC(c3ccco3)n3ncnc3N2)cc1Cl (stereo not drawn),1.8,8.2%,0.3%,-12.7%,-10.1%,-57.8*
CN(C)CCNc1oc(-c2ccccc2Cl)nc1S(=O)(=O)c1ccccc1,-15.0,x,x,13.2%,23.8%,-0.7
CC[C@@H](C)[C@@H](C(=O)N1CCN(C(=O)OC(C)(C)C)CC1)n1cc(CCCCNC(=O)OC(C)(C)C)nn1,53.0*,9.4%,11.5%,-43.2%,-37.6%,142.4
Cc1cccc2sc(NNC(=O)c3cc(-c4cccs4)nc4ccccc34)nc12,46.1*,-3.5%,1.4%[2.36 µM],-95.4%,-28.2%,126.4
CC(Oc1ccc(Cl)cc1Cl)C(=O)NC1CCSC1=O (stereo not drawn),-5.8,-1.9%,2.1%,-5.9%,19.2%,-75.5*
CCN1CCN(CCCOc2ccc(Cl)cc2Br)CC1,-10.7,-14.2%,-1.2%,7.4%,-75.1%,u
O=C(NS(=O)(=O)Oc1ccc(Cl)cc1)OC[C@@H]1CCCN2CCCC[C@H]12,6.7,u,9.8%,i,1.1%,9.0
O=C(CN1CSCC1=O)N1CCN(S(=O)(=O)c2ccc(Cl)cc2)CC1,-14.9,x,x,-25.3%,-2.5%,12.9
O=S(=O)(c1ccc2c(c1)C(=NO)c1cc(S(=O)(=O)N3CCCCC3)ccc1-2)N1CCCCC1,-9.3,6.1%,2.3%,-8.6%,-12.9%,u
O=C(O)c1ccc(CN2C[C@@H](CO)O[C@@H](n3cnc4c(NCc5ccco5)ncnc43)C2)cc1,2.2,x,x,-24.5%,x,-9.5
CCC(=O)NC1=C(Cl)C(=O)C(NC(=O)CC)=C(Cl)C1=O,0.2,-7.6%,7.5%,-55.6%,-61.9%,-62.0*
Cc1ccc(C)c(N2CCN(C(=O)CCc3nc(-c4ccccc4C)no3)CC2)c1,23.7,x,x,-34.4%,-11.1%,0.0
CC(=O)Nc1cc(-c2ccc(CO)cc2)cn2c(-c3ccc(F)cc3)cnc12,-5.3,x,x,-21.8%,x,-50.2*
Cc1cc(C)c(Cn2c(CCNC(=O)c3ccco3)nc3ccccc32)c(C)c1,-0.1,x,x,-12.3%,x,x
Clc1ccccc1OCCN1CCCCC1,-21.9,-9.2%,3.5%,-7.1%[57.5 µM],-9.1%,-79.8*
c1ccc(CCN(Cc2ccccc2)C2CCN(C3CCCC3)CC2)cc1,-16.7,-15.6%,3.6%,i,-24.4%,-65.2*
CC(=O)Nc1sc2c(c1-c1nc3ccccc3s1)CCN(C(C)C)C2,-9.8,u,22.5%,-9.7%,-69.9%,-115.7*
O=C1CCC2CN3CCc4c([nH]c5ccccc45)C3CC2C1 (stereo not drawn),-11.8,x,x,-26.1%,3.2%,-89.5*
CCN(CC)S(=O)(=O)c1ccc2c(c1)C(=NO)c1cc(S(=O)(=O)N(CC)CC)ccc1-2,-11.5,5.4%,-4.9%,-24.6%,-47.3%,-79.7*
O=C(N/C(=C/c1ccc(Br)cc1)C(=O)N1CCCCC1)c1ccccc1F,-20.4,-0.3%,x,-11.2%,1.2%,-57.1*
COc1ccc(OCC(=O)N2CCCC(Nc3ccc(C)c(C)c3)C2)cc1 (stereo not drawn),3.2,x,x,-21.4%,10.8%,32.1
COc1ccccc1Cn1c(CNS(=O)(=O)c2ccc(Cl)s2)nc2cccnc21,-4.4,x,x,-67.1%,x,x
Clc1cccc2c3c([nH]c12)CCNC3,-44.1,-1.3%,x,i,0.8%,-60.1*
CCOC(=O)c1cccc(NC(=O)c2cc3c(=O)n(Cc4ccccc4)ccc3nc2C)c1,-5.8,x,x,-25.2%,x,x
SMILES,DRD3 agonist,MBNL1 CUG block,CBFb-RUNX1 inh,PTHR1 agonist,Integrin act MD,D3 antag
COc1ccc(-n2nnnc2S(=O)(=O)Cc2ccc(C(=O)O)cc2)cc1,5.4,-9.0%,4.1%,-25.3%[57.5 µM],-63.2%,35.6
COc1cccc(CNC(=O)Cn2c(=O)cc(C(F)(F)F)c3c(C)nn(C)c32)c1OC,3.2,x,x,-28.1%,x,x
COC(=O)c1ccc(CC(=O)c2ccc(O)cc2O)o1,9.6,3.3%,-0.8%,-24.1%[57.5 µM],-25.5%,106.5
CCc1ccc(S(=O)(=O)Nc2ccc(N3CCN(C)CC3)cc2)cc1,-9.2,x,-6.6%,i,-2.1%,-82.1*
CC(C)N(C)c1ncnc2c1ncn2[C@H]1CN(Cc2ccc3c(c2)OCO3)C[C@@H](CO)O1,4.1,x,x,24.8%,x,16.8
CCOc1ccc(CCNC(=O)COC(=O)c2c(C)nn(-c3ccccc3)c2C)cc1OCC,2.0,1.3%,x,i,20.3%,9.7
Cc1cc(Cl)c2oc(C(=O)N(C)Cc3nccn3C)c(C)c2c1,-24.3,0.1%,x,-8.2%,0.0%,-67.3*
CN(C)CCOc1cc(Cl)cc(Cl)c1,-12.0,-4.0%,11.0%,i,5.2%,-63.6*
CC1CC(C)CN(CCCSc2ccccc2)C1 (stereo not drawn),-9.9,-2.0%,1.4%,i,-9.3%,-50.6*
Cc1cc(C)nc(SCCCNCc2ccccc2)n1,-26.3,8.0%,x,i,-25.1%,-67.3*
COc1cc(S(=O)(=O)NCC(c2ccco2)N2CCCCC2)ccc1NC(C)=O (stereo not drawn),-3.5,x,x,i,18.2%,14.7
CCN(CC)c1ccc(C(=O)OCC(=O)N2CCCC2)cc1,-5.6,1.3%,x,i,5.1%,6.7
Cc1nnc(SCC(=O)N2CCC(Cc3ccccc3)CC2)n(N)c1=O,-25.5,8.6%,8.8%,-24.6%,7.8%,-98.5*
CCc1nc2c(OCCC3CCCCC3)cccn2c1N(C)C(=O)c1ccncc1,2.4,x,x,6.7%,x,21.5
C=C[C@]1(C)C[C@@H](OC(=O)CSCCN(CC)CC)[C@]2(C)C(C)CC[C@]3(CCC(=O)[C@H]32)[C@@H](C)[C@@H]1O (stereo partly drawn),-59.2,x,x,-14.8%,x,-88.8*!
C=CCN1CCN(C(=O)c2oc3ccccc3c2C)CC1,-10.7,-2.8%,x,8.9%,-4.1%,-61.4*
COc1ccc(S(=O)(=O)NC2CCCCC2)cc1C(=O)N1CCCCC1,2.4,3.3%,x,-85.2%,-9.1%,-65.9*
Cc1noc(C)c1C(=O)NCCCc1ccccc1,-5.6,6.1%,2.2%,i,3.1%[7.66 µM],-24.8
CCCCNCCCOc1cc(Cl)ccc1Cl,-17.0,0.4%,0.4%,-4.3%[57.5 µM],-20.4%,u
Cc1cc2oc3c(c(=O)c2cc1C)C(c1cccc(Br)c1)N(Cc1ccco1)C3=O (stereo not drawn),1.9,25.4%,-1.2%,-6.3%[57.5 µM],-21.5%,-15.7
